LYPLA1 inh = blocks human lysophospholipase 1, a PME1 counter-screen; O75608; recombinant LYPLA1, FP-Rh probe fluorescence polarization; inhibition, % at 5.9 µM; 0.16% of 320,000 active; AID 2174;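 active = inhibition above the mean of all tested compounds plus 3 SD, set per campaign, cut at about 14% in these data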;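 also: inhibitors block serine hydrolase probe labeling of LYPLA1 so polarization falls; 0% = enzyme with DMSO and 100% = wells lacking LYPLA1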
pPAFAH FP inh = pPAFAH (human) enzyme inhibition | Q13093 | recombinant pPAFAH, FP-rhodamine probe fluorescence polarization | inhibition, % at 3.39 µM | 1.5% of 330,000 active | AID 463082;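 active = inhibition above the mean inhibition across the screen plus 3 SD, cut at about 25% in these data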;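 also: inhibitors block binding of the rhodamine activity-based probe so polarization drops; 0% = enzyme with DMSO and 100% = wells lacking pPAFAH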
Target sequence (Q13093 whole entry, looked up): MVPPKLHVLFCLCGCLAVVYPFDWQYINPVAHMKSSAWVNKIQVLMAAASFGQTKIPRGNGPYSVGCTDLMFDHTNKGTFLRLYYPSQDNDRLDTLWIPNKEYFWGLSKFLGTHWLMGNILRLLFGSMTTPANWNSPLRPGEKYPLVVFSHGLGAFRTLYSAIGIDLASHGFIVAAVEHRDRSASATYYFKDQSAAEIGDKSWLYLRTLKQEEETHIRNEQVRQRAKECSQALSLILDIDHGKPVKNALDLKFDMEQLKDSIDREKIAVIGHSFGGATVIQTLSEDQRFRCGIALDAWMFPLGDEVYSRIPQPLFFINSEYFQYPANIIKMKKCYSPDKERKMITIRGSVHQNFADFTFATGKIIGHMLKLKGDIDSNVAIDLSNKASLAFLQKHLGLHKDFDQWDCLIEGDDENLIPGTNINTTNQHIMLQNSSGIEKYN
PAFAH1B2 FP inh = inhibitors of human PAFAH1B2 | P68402 | 1.2% of 340,000 active | recombinant PAFAH1B2, FP-rhodamine activity probe, fluorescence polarization | inhibition, % at 3.39 µM;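 active = inhibition above the mean of all tested compounds plus 3 SD, cut at about 24% in these data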;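 also: 0% = enzyme with DMSO and 100% = wells lacking PAFAH1B2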
PAFAH1B3 inh = inhibitors of human PAFAH1B3 | Q15102 | recombinant PAFAH1B3, FP-rhodamine probe, fluorescence polarization | inhibition, % at 3.39 µM | 0.28% of 340,000 active;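 active = inhibition above the screen-wide average of all tested compounds plus 3 SD, cut at about 25% in these data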;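 also: 0% = enzyme with DMSO only and 100% = wells lacking PAFAH1B3 protein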
Target sequence (Q15102 whole entry, looked up): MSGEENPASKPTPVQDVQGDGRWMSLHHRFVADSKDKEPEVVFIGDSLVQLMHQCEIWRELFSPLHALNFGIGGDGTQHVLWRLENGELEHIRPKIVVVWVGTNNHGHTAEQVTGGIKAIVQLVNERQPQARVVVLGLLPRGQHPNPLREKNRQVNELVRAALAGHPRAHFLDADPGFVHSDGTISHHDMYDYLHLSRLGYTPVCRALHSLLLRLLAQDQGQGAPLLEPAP
PAFAH2 inh = inhibitors of human PAFAH2; inhibition, % at 3.39 µM; AID 492956; recombinant PAFAH2, FP-rhodamine activity probe, fluorescence polarization; 0.99% of 340,000 active;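 active = inhibition above the mean over all tested compounds plus 3 SD, cut at about 30% in these data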;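 also: inhibitors block probe labeling of enzyme so polarization drops; 0% = enzyme with DMSO and 100% = wells lacking PAFAH2 protein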
LYPLA2 counter = counter-screen for PME1 inhibitors: inhibitors of human LYPLA2; O95372; recombinant LYPLA2, FP-Rh probe fluorescence polarization; inhibition, % at 5.9 µM; 0.38% of 320,000 active;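 active = inhibition above the screen-wide mean plus 3 SD, limit set per campaign, cut at about 26% in these data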;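 also: 0% = LYPLA2 with DMSO and 100% = wells lacking LYPLA2 enzyme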
LYPLA2 conf = LYPLA2 (human) inhibition, confirmation counter-screen; shares compounds with LYPLA2 counter; recombinant LYPLA2, FP-Rh probe fluorescence polarization; inhibition, % at 5.9 µM; 72% of 1,100 active; AID 2232;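 active = mean inhibition across replicates above the hit cutoff set in the primary screen, cut at about 26% in these data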;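 also: blocked labeling of the enzyme by serine hydrolase FP-Rh probe lowers polarization; 0% = enzyme with DMSO and 100% = wells lacking LYPLA2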
LYPLA2 gel ABPP = blocks human acyl-protein thioesterase 2 in gel ABPP. rhLYPLA2 in mouse brain proteome, gel ABPP FP-Rh. shares compounds with LYPLA2 counter. 30% of 150 active. AID 652029. inhibition, % at 20 µM;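 active = inhibition of LYPLA2 enzyme probe labeling above about 50%, limit read from the data; inactive = inhibition below that limit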;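 also: loss of FP-Rh probe labeling of the LYPLA2 gel band measured as band density; 0% = DMSO only control band and 100% = blank gel background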
Active calls of the source: *. In the library only some 2.9% were active in any assay of this set; here they are far more common.

How did O=C(CN1CCN(C(=O)CNC(=O)c2ccc(N3CCCC3=O)cc2)CC1)Nc1ccccc1Cl do in these assays?
LYPLA1 inh: 3; pPAFAH FP inh: 2; PAFAH1B2 FP inh: -3; PAFAH1B3 inh: 1; PAFAH2 inh: 4; LYPLA2 counter: 50*; LYPLA2 conf: 46*

Results for COc1cc(NC(=O)CN2C(=O)COc3ccc(S(=O)(=O)N4CCCC4)cc32)cc(OC)c1 ?
LYPLA1 inh: -1; pPAFAH FP inh: 1; PAFAH1B2 FP inh: 1; PAFAH1B3 inh: 2; PAFAH2 inh: 8; LYPLA2 counter: 17

What do the screens show for `CC(=O)c1cccc(OCC(=O)N2CCN(c3ccc(C(F)(F)F)cn3)CC2)c1`?
LYPLA1 inh: 5; pPAFAH FP inh: 8; PAFAH1B2 FP inh: 7; PAFAH1B3 inh: -1; PAFAH2 inh: 1; LYPLA2 counter: 58*; LYPLA2 conf: 57*; LYPLA2 gel ABPP: 45

Results for Cc1c(NC(=O)/C=C/c2cn(-c3ccccc3)nc2-c2ccc(F)cc2)c(=O)n(-c2ccccc2)n1C ?
LYPLA1 inh: -8; pPAFAH FP inh: 4; PAFAH1B2 FP inh: 2; PAFAH1B3 inh: -8; PAFAH2 inh: -11; LYPLA2 counter: 31*; LYPLA2 conf: 30*

How did Cc1cc(=O)oc2cc(Oc3ccc([N+](=O)[O-])cc3C(F)(F)F)ccc12 do in these assays?
LYPLA1 inh: 2; pPAFAH FP inh: 14; PAFAH1B2 FP inh: 6; PAFAH1B3 inh: -3; PAFAH2 inh: 1; LYPLA2 counter: 44*; LYPLA2 conf: 42*

What do the screens show for `COc1cccc(OCc2cc(C(=O)N3CCC(c4ccncc4)CC3)no2)c1`?
LYPLA1 inh: 8; pPAFAH FP inh: 3; PAFAH1B2 FP inh: -2; PAFAH1B3 inh: 7; PAFAH2 inh: -2; LYPLA2 counter: 25

What do the screens show for `CN=c1scc(C)n1/N=C/c1ccc(O)cc1`?
LYPLA1 inh: 0; pPAFAH FP inh: -1; PAFAH1B2 FP inh: 2; PAFAH1B3 inh: 11; PAFAH2 inh: -3; LYPLA2 counter: 0

Results for c1ccc2c(-c3ccc(OCCN4CCCCC4)cc3)c(-c3ccsc3)sc2c1 ?
pPAFAH FP inh: 2; PAFAH1B2 FP inh: 1; PAFAH1B3 inh: 3; PAFAH2 inh: -3

What do the screens show for `Cc1ccc(C(=O)O)cc1NC(=S)NC(=O)c1ccc(COc2ccccc2)cc1`?
LYPLA1 inh: 4; pPAFAH FP inh: -2; PAFAH1B2 FP inh: 8; PAFAH1B3 inh: -2; PAFAH2 inh: -5; LYPLA2 counter: 46*; LYPLA2 conf: 51*; LYPLA2 gel ABPP: 23

Results for O=C(C[n+]1cccc(NC(=O)c2ccccc2)c1)c1ccc(NC(=O)c2ccccc2)cc1 ?
LYPLA1 inh: 0; pPAFAH FP inh: 3; PAFAH1B2 FP inh: 6; PAFAH1B3 inh: 0; PAFAH2 inh: -2; LYPLA2 counter: 27*; LYPLA2 conf: 19

Results for O=C(COC(=O)c1ccc(Br)o1)NCC1CCCCC1 ?
pPAFAH FP inh: 8; PAFAH1B2 FP inh: 5; PAFAH1B3 inh: 5; PAFAH2 inh: -5

What do the screens show for `CN1CCC(C(=O)C(=O)O)C1=O` (stereo unspecified)?
PAFAH1B2 FP inh: -2; PAFAH1B3 inh: 10; PAFAH2 inh: 6

What do the screens show for `CC(=O)Nc1ccc(S(=O)(=O)NC2CCSc3ccccc32)cc1` (stereo unspecified)?
LYPLA1 inh: 3; pPAFAH FP inh: 0; PAFAH1B2 FP inh: 4; PAFAH1B3 inh: 2; PAFAH2 inh: -5; LYPLA2 counter: 32*; LYPLA2 conf: 2

Results for CC(=O)c1ccc(S(=O)(=O)N2CCN(CCOc3ccc(Br)cc3)CC2)cc1 ?
LYPLA1 inh: 3; pPAFAH FP inh: 3; PAFAH1B2 FP inh: 2; PAFAH1B3 inh: 4; PAFAH2 inh: -5; LYPLA2 counter: 37*; LYPLA2 conf: 37*

What do the screens show for `CCOC(=O)Cc1nn2c(=O)cc(C)nc2s1`?
LYPLA1 inh: -1; pPAFAH FP inh: -2; PAFAH1B2 FP inh: 1; PAFAH1B3 inh: 3; PAFAH2 inh: -8; LYPLA2 counter: 3

What do the screens show for `O=[N+]([O-])c1ccc(Oc2ccc(/C=N/O)cc2)nc1`?
LYPLA1 inh: 5; pPAFAH FP inh: 1; PAFAH1B2 FP inh: 4; PAFAH1B3 inh: 6; PAFAH2 inh: 3; LYPLA2 counter: 41*; LYPLA2 conf: 26*

How did Cc1cccc(NC(=O)Cn2nnc3sc4c(c3c2=O)CC(C)(C)OC4)c1 do in these assays?
LYPLA1 inh: -1; pPAFAH FP inh: 10; LYPLA2 counter: 39*; LYPLA2 conf: 48*

What do the screens show for `COc1ccc(C(=O)COC(=O)c2ccn(C)n2)cc1`?
LYPLA1 inh: 0; pPAFAH FP inh: 2; PAFAH1B2 FP inh: 0; PAFAH1B3 inh: 4; PAFAH2 inh: 8; LYPLA2 counter: 7

Results for COc1ccc(CC(=O)NCCCSc2ccccc2)cc1OC ?
PAFAH1B2 FP inh: 4; PAFAH1B3 inh: 8; PAFAH2 inh: 0

Results for COc1ccccc1C1CC(c2ccc(Cl)cc2Cl)Nc2nc(N)nn21 (stereo unspecified) ?
LYPLA1 inh: -1; pPAFAH FP inh: -1; PAFAH1B2 FP inh: 12; PAFAH1B3 inh: 4; PAFAH2 inh: 12; LYPLA2 counter: 43*; LYPLA2 conf: 34*

What do the screens show for `Cc1cc(/C=C2/C(=O)N(C)C(=S)N2C)c(C)n1C1CC1`?
LYPLA1 inh: 0; pPAFAH FP inh: 5; PAFAH1B2 FP inh: -4; PAFAH1B3 inh: -2; PAFAH2 inh: -11; LYPLA2 counter: 1

Results for CC1CCCN(C(=O)CN2C(=O)C(C)Oc3ccccc32)C1 (stereo unspecified) ?
LYPLA1 inh: 5; pPAFAH FP inh: -2; PAFAH1B2 FP inh: 7; PAFAH1B3 inh: 2; PAFAH2 inh: 8; LYPLA2 counter: 29*; LYPLA2 conf: -3

How did CCc1ccc(Oc2cc(C)nc(N)n2)cc1 do in these assays?
LYPLA1 inh: -5; pPAFAH FP inh: 11; PAFAH1B2 FP inh: 4; PAFAH1B3 inh: -1; PAFAH2 inh: -8; LYPLA2 counter: -1

How did O=C1CCCC(=O)N1c1ccc(N2CCN(c3ccc([N+](=O)[O-])cc3)CC2)c([N+](=O)[O-])c1 do in these assays?
LYPLA1 inh: 9; pPAFAH FP inh: 7; LYPLA2 counter: 43*; LYPLA2 conf: 43*

How did CC(C)(C)N(Cc1ccccc1)C(=O)CSc1nc2ccccc2c(=O)[nH]1 do in these assays?
LYPLA1 inh: -1; pPAFAH FP inh: 0; PAFAH1B2 FP inh: 9; PAFAH1B3 inh: 3; PAFAH2 inh: -9; LYPLA2 counter: -3
